The panel holds about 83,000 compounds, 20% with a hit somewhere; the sample as a whole holds those more often.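 Note: values are percent growth. 100 is the growth of untreated cells, values between 100 and 0 indicate rising inhibition; between -100 and 0 indicates cell death.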 Values without a mark were called inactive. Activity calls are given as the source filed them. The calls were made as follows: active = growth percent below 10; inactive = the rest.
Test system: COLO 205 colon
Experiment: NCI-60 one-dose screen, 48 h (100 = growth as untreated, 0 = no growth, -100 = all killed)
Settings: 10 µM unless noted

Going from `COc1ccc2c(c1)C(=Nc1cc(OC)c(OC)c(OC)c1)C(=O)N2` to `COc1ccc(C(=O)/C=C/c2ccc(C)cc2)cc1OC`, the growth falls from 92.5% to 82.8%.

Compared with `CC(=O)N1N=C(c2ccc(Cl)cc2)CC1c1c(C)nn(-c2ccccc2)c1N(C)Cc1ccccc1` (stereo unspecified), `COc1ccc(N2CCN(CC(=O)N3CCN(c4nnc(-c5ccccc5)c(-c5ccccc5)n4)CC3)CC2)cc1` is lower in growth: 74.9% for the first, 47.9% for the second.

Going from `CCCCN1c2nc3ccccc3cc2Sc2cc3ccccc3nc21` to `Cc1cc(=O)[nH]c(/C(=N/Nc2ccccc2)C(=O)c2ccc(Cl)cc2)n1`, the growth falls from 132% to 106%.

Going from `Nc1ccn(C2O[C@H](CO)[C@@H](O)[C@@H]2O)c(=O)n1` (stereo partly specified) to `Cc1sc2nc(NCCc3cccs3)[nH]c(=O)c2c1C`, the growth rises from 57.3% to 91%.

Going from `O=c1[nH]c(N2CCC(Cc3ccccc3)CC2)nc2sc3c(c12)CCCC3` to `CN1CCN(c2nc3scc(-c4ccccc4)c3c(=O)[nH]2)CC1`, the growth falls from 105% to 99%.

`CSc1nc(-c2ccc(O)cc2O)c2c(=O)[nH]c(Nc3ccc(S(=O)(=O)Nc4nc(C)cc(C)n4)cc3)nc2n1` and `Nc1nc(Nc2ccccc2SSc2ccccc2Nc2nc(N)nc(-c3ccc(I)cc3)n2)nc(-c2ccc(I)cc2)n1` are the same in growth: 112% for the first, 112% for the second.

Going from `Oc1ccccc1/C=N/N1CCCCCC1` to `O=C1/C(=C/c2ccccc2O)C(=S)SN1Cc1ccco1`, the growth falls from 122% to 113%.

First: O=C1OC2(c3ccccc31)c1ccccc1-c1ccccc12
Second: O=C(Nc1ccccc1OC(=O)c1ccccc1)c1ccccc1
The growth of the first is lower: 81.7% for the first, 108% for the second.

First: COP(=O)(OC)C(c1ccccc1)(c1ccccc1)c1ccccc1
Second: COc1ccc(C(=O)COc2ccc(/C=C3\Oc4ccc5ccccc5c4C3=O)cc2)cc1
The growth of the first is lower: 103% for the first, 121% for the second.

First: CCOc1cc(/C=C/C(=O)CC(=O)/C=C/c2ccc(OC(=O)CNc3nc4ccc(OC)cc4s3)c(OCC)c2)ccc1OC(=O)CNc1nc2ccc(OC)cc2s1
Second: O=C(NC1CCCCC1)c1ccc(Nc2ncnc3c2cnn3-c2ccccc2)cc1
The growth of the first is higher: 109% for the first, 65.4% for the second.

Going from `Cc1cn(C(C=O)OC(C=O)CO)c(=O)[nH]c1=O` (stereo unspecified) to `Cn1cc(NC(=O)Nc2cc(C(=O)O)n(C)c2)cc1C(=O)O`, the growth rises from 109% to 113%.

Going from `Oc1c(Cl)cc(Oc2cc(Cl)c(O)c(CN3CCOCC3)c2)cc1CN1CCOCC1` to `O=C1/C(=C/c2cccc(Cl)c2)CCc2ccccc21`, the growth rises from 105% to 111%.

First: CCOC(=O)CCC(=O)O[C@H]1[C@H](O[C@@H]2[C@@H](C)[C@H](O[C@H]3C[C@@](C)(OC)[C@@H](O)[C@H](C)O3)[C@@H](C)C(=O)O[C@H](CC)[C@@](C)(O)[C@H](O)[C@@H](C)C(=O)[C@H](C)C[C@@]2(C)O)O[C@H](C)C[C@@H]1N(C)C
Second: NC(=O)NS(=O)(=O)c1ccc(N2N=C(C(F)(F)F)CC2c2cc(C(F)(F)F)cc(C(F)(F)F)c2)cc1 (stereo unspecified)
The growth of the first is higher: 109% for the first, 99.8% for the second.

Molecule `Oc1c(N=Nc2nn[nH]n2)ccc2ccccc12` has a growth of 54%.

With `C=C1CCC2C(C)(COC(=O)CC)C(OC(=O)CC)CCC2(C)C1C/C=C1/C(=O)OCC1OC(=O)CC` (stereo unspecified) the growth was -28.1% (active).
For `COCCOCCOCCOCCOc1ccc2c(c1)C(=O)c1nc3ncccc3c(=O)n1-2`, the growth was -85.9% (active).
For `Cc1ccc2nc3c(n2c1)C(=O)C(=O)c1ccccc1-3`, the growth was -69.2% (active).
With `Cc1ccc(/C=C(/C#N)n2nnc3ncccc32)cc1` the growth was -45.3% (active).
With `CCOC(=O)Nc1cc(-c2ccc(C)c(NS(C)(=O)=O)c2)nn2c(C)nnc12` the growth was 3.41% (active).
`CCCc1n(Cc2ccc3ccccc3c2)cc[n+]1Cc1ccc2ccccc2c1` was tested, and the growth was -66.9% (active).
`CN1CCN(CCCOc2ccc3ncnc(Nc4ccc(OCc5cccc(F)c5)c(Cl)c4)c3c2)CC1` was tested, and the growth was -46.5% (active).
For `N#Cc1ncc(-c2ccc(C(F)(F)F)cc2)c(NC2CCCCCC2)n1`, the growth was 7.19% (active).

With `CNc1nc(NC2CCCC2)nc(Sc2ccc(OC)cc2)n1` the growth was 22.5% [100 µM].
